Screens deposited in PubChem by National Center for Advancing Translational Sciences (NCATS).
Pf Dd2 inh = inhibitors of Plasmodium falciparum Dd2 growth; P. falciparum Dd2 growth, SYBR Green, 72 h; Potency, µM (series often up to 28.9 µM), hits mostly inhibitors; 120,000 compounds, 4.3% hits; active = well fitted inhibition curve with a large enough effect; also: nearly all actives have a fitted effect of over 65% in size
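Readout: SYBR Green fluorescence, 485 nm excitation, 535 nm emission, after ~16 h lysis at 37C. Before that, Dd2-infected red cells (2.5% hematocrit) grew 72 h with compound, 29 uM top final concentration.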
Large screens that a line does not name were inactive. The full list was thinned out, with hits kept by preference.

O=C(CC1CCCCC1)N1CCC(c2noc(COc3ccc(F)cc3)n2)CC1	none
CCOc1ccccc1NC(=O)c1c(NC(=O)c2ccncc2)sc2c1CCC(C(C)(C)C)C2 (stereo not given)	none
CSc1cccc(NC(=O)C2CCN(c3nc4ccccc4[nH]3)CC2)c1	none
CCOc1ccc(C2=NC(c3cccs3)=Nc3ccc(CC)cc3N2)cc1OCC	Pf Dd2 inh 8.9µM
O=C1CCN(Cc2ccncc2)CCCC(c2nc(-c3cccnc3)no2)CCN1 (stereo not given)	none
CCc1ccccc1S(=O)(=O)N1C[C@H](F)C[C@@H]1C(=O)N1CCOCC1	none
COc1ncccc1-c1cc2c(nc1-c1ccccc1)nc(C(=O)NCCN(C)C)n2C	none
O=S(=O)(Nc1nc2n(n1)C(c1ccccc1)C=C(c1ccc(Cl)cc1)N2)c1ccccc1 (stereo not given)	none
Cc1noc(-c2cccn3c(CNC(=O)c4ccccc4)nnc23)n1	none
COc1cc(Cl)cc(CN2CCC3(CCCNC3)C2)c1OC (stereo not given)	Pf Dd2 inh 8.9µM
CN1[C@@H](CCC(=O)N2CCOCC2)CNC(=O)[C@@H]2[C@H]1CCN2Cc1cccc(OC(F)(F)F)c1	none
Cc1ccc(CN2COc3ccc4c(C)cc(=O)oc4c3C2)cc1	Pf Dd2 inh 3.98µM
COc1cccc(CC(=O)N2CCC3(CC2)CC(N(C2CC2)S(C)(=O)=O)CCO3)c1 (stereo not given)	none
Cc1noc(C)c1[S+](=O)([O-])N1CC2ON=C(C(=O)O)C2C1 (stereo not given)	none
COc1ccc(C2Cn3nnc(C(=O)Nc4cc(C)ccc4F)c3CO2)cc1 (stereo not given)	Pf Dd2 inh 11.2µM
O=C(Cn1cc(S(=O)(=O)Cc2ccccc2F)c2ccccc21)Nc1ccc(F)c(Cl)c1	none
Cc1ccc(C(=O)N2CCCC(n3cc(-c4nc(-c5ccccc5)no4)nn3)C2)s1 (stereo not given)	none
COc1ccc(OC)c(CNC(=O)CC2CCCCN(C)C2=O)c1 (stereo not given)	none
COc1cccc(CN2CCCCCCN(C)C(=O)[C@@H]3CCC[C@@H]32)n1	Pf Dd2 inh 2.51µM
Cc1ccccc1C(=O)N1CCc2nc(C(C)C)nc(-c3ccc(O)cc3)c2C1	none
CC1(c2cccnc2)N(Cc2ccccc2)C(=O)OC12CCN(C(=O)C1CCOCC1)CC2 (stereo not given)	none
CN(C)CCNC(=O)c1nc2nc(-c3ccccc3)c(-c3ccc(Cl)cc3)cc2n1C	Pf Dd2 inh 5µM
O=C(c1ccco1)N1CC[C@@H]2[C@@H](CCC(=O)N2CCC2=CCCCC2)C1	none
COc1ccc2cc(C(=O)NCC(=O)N3CCCCCCNC(=O)CC3c3ccccc3)[nH]c2c1 (stereo not given)	Pf Dd2 inh 14µM
O=C(CCC1N=C2c3ccccc3N=C(SCC(=O)Nc3ccccc3F)N2C1=O)NCc1cccs1 (stereo not given)	none
COc1ccc(NC(=O)c2nnn(-c3ccc(C(C)C)cc3)c2C)c(OC)c1	none
COc1ccc(CNC(=O)c2cc3sccc3n2Cc2ccc(F)cc2)cc1	none
Cc1ccc(NC(=O)c2cc(-c3ccc[nH]3)n[nH]2)cc1F	none
COCCCNc1nc(-c2c(C)noc2C)cc2cc(CN(C)C)oc12	none
Cn1ccnc1C(=O)N1CCCCCNC(=O)[C@H]2C[C@H](C(=O)N3CCc4ccccc4C3)C[C@H]21	none
Cc1cccc(N(C)c2nc3ccc(C)cc3n3cnnc23)c1	none
O=C1NC(=NC2CCCCC2)C2(CCN(Cc3ccsc3)CC2)N1c1cccnc1	none
CCc1nc2c(c(-c3ccc(O)cc3)n1)CCN(C(=O)Nc1ccc(Cl)cc1)CC2	none
CCOC(=O)C1=CN(CC(=O)Nc2cccc(C)c2)S(=O)(=O)N=C1C	none
O=C(NCC(F)(F)F)c1cc(C2CC2)nc2onc(C3CCCNC3)c12 (stereo not given)	none
COc1cccc(N2C(=O)NC(=NC3CCCC3)C23CCN(CC2CC2)C3)c1 (stereo not given)	none
Cn1ccnc1CN1CCCC(CCc2ccccc2)C1 (stereo not given)	Pf Dd2 inh 11.2µM
N#C/C(=C/c1cn(Cc2ccc(F)cc2)c2ccccc12)C(=O)Nc1cccc(Cl)c1	Pf Dd2 inh 10µM
CC(=O)Nc1ccc(CN2CCOC[C@H]2c2ncc(-c3cccc(Cl)c3)[nH]2)cc1	none
CC1=C[C@@H](CNCc2ccccn2)[C@H](C(C)C)C[C@H]1Cc1nnc(-c2ccccc2)o1	Pf Dd2 inh 3.5µM
COc1ccc(-c2ccc(COc3ccc4c(cnn4CCC(=O)O)c3)cc2)c(Cl)c1	none
O=C(O)C1CCc2nnc(C3CCCN(C(=O)c4ccc(C(F)(F)F)cc4)C3)n21 (stereo not given)	none
Cc1noc(-c2ccn3c(CNC(=O)Cc4ccccc4Cl)nnc3c2)n1	none
O=C(O)c1ccccc1C(=O)NC[C@H]1Cn2c(-c3ccc(F)cc3)cnc2CO1	none
Cc1nc(C(=O)N2CC(F)(F)C[C@H]2c2nnc(C3CC3)o2)co1	none
CCN(CC)C(=O)[C@@H]1C[C@H](N)CN1C(=O)c1ccc2c(c1)OCC(=O)N2	none
Cc1cccc(C(=O)N2C[C@@H](Oc3cccnc3)C[C@H]2C(=O)N2CCOCC2)c1	none
CCc1ccc2occ(CC(=O)N(Cc3ccc(N(C)C)cc3)C3CCS(=O)(=O)C3)c2c1 (stereo not given)	none
COc1ccccc1-c1ccc2ncc(Nc3cccc(O)c3)n2n1	Pf Dd2 inh 13µM
CC(=O)N1CCC(N[C@H]2C[C@@H](Cc3cc(CCO)on3)C2(C)C)CC1	none
Cc1cccc(N2CCN(c3nc4ccccc4c4nnc(C)n34)CC2)c1C	Pf Dd2 inh 0.89µM
COc1cccc2sc(N(Cc3cccnc3)C(=O)Cc3ccccc3)nc12	none
Cc1ccccc1C(=O)NCc1nnc2c(-c3nc(C(C)C)no3)cccn12	none
CNC(=O)N1CCC(C2CCN(C(=O)CCc3cccc(OC)c3)C2)CC1 (stereo not given)	none
CCOc1ccccc1NC(=O)N1CCC(N2CCN(Cc3ccccc3)C(=O)C2=O)CC1	none
COc1ccc(C(=O)N2CCN(C3CCN(C)C3=O)CC2)cc1 (stereo not given)	none
CSc1ccccc1OCc1cc(C(=O)NCCN2CCCCC2CO)no1 (stereo not given)	Pf Dd2 inh 11.2µM
Cc1ccc(CN2CCC[C@H]2C(=O)N2CCCCCCNC(=O)CC2)o1	none
Cc1cccc(CC(=O)N2CCC3(CC2)CC(N(C(=O)NC(C)C)C2CC2)CCO3)c1 (stereo not given)	none
COc1ccc(C(=O)N2CCC3(CC2)C(=NC2CCCCC2)NC(=O)N3c2cccnc2)cc1	none
Cc1cc(C(=O)N[C@@H]2CCC[C@@H](C(=O)N(C)Cc3cccnc3)CC(=O)N(C)C2)c(C(F)(F)F)o1	none
COc1ccc(-c2cn3c(n2)sc2cc(C(=O)N4CCCCC4)ccc23)cc1	none
Cn1ncc(N2CCC(C(=O)Nc3ccccc3)C2)cc1=O (stereo not given)	none
COc1cccc(NC(=O)CSc2nc3c([nH]c4ccccc43)c(=O)n2-c2ccccc2)c1	Pf Dd2 inh 5.6µM
COc1ccc(NC(=O)c2oc3ccc4c(c3c2C)C(=O)CC(C)(C)O4)cc1OC	none
O=C(Cn1nnc(-c2ccc(Cl)cc2)n1)NCc1ccc(F)cc1	none
O=C1CCN(Cc2ccccc2OCC(O)CN2CCCCC2)CCN1 (stereo not given)	none
